The supplement of paper PMC8728848
This excerpt belongs to a sample that is enriched for the strongest signals.

B1: CM2 (Cordyceps militaris) (protein)
chain: MEIAEQNVGKSCAIVNLIPPKEGSNIWTAKQVTIARNLPPNRGTGRHQIDWSFGPVKVTGYVDTTNWEIGVTVSIMGIDLGTVYGNLRDGVVLNVDLFLAKGQVRFYLKNGNEVWVHLSVEIRFDGKFEGDYKIITV
B2: Surfactant Protein D (Human); Neck + Carbohydrate Recognition Domain (NCRD) (Homo sapiens) (protein)
chain: MLLFLLSALVLLTQPLGYLEAEMKTYSHRTMPSACTLVMCSSVESGLPGRDRDGREGPRGEKGDPGLPGAAGQAGMPGQAGPVGPKGDNGSVGEPGPKGDTGPSGPPGPPGVPGPAGREGALGKQGNIGPQGKPGPKGEAGPKGEVGAPGMQGSAGARGLAGPKGERGVPGERGVPGNTGAAGSAGAMGPQGSPGARGPPGLKGDKGIPGDKGAKGESGLPDVASLRQQVEALQGQVQHLQAAFSQYKKVELFPNGQSVGEKIFKTAQFVKPFTEAQLLCTQAGGQLASPRSAAENAALQQLVVAKNEAAFLSMTDSKTEGKFTYPTGESLVYSNWAPGEPNDAGGSEDCVEIFTNGKWNDRACGEKRLVVCEF

Key:
Experiment in all cases: glycan array binding signal (z-score within array); higher = stronger binding
[1] = target: Neu5Ac(a2-3)Gal(b1-4)GlcNAc(b1-3)Gal(b1-4)GlcNAc(b1-3)GalNAc; conditions: glycan notation: IUPAC condensed, linker removed
Outline: (§1)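 Glycan array binding is given as a within-array Z-score, which can be read as non-binding when negative. The arrays, 3228 of them, came from the Consortium for Functional Glycomics database and were retained only where the protein sequence was available. Z-scores were averaged across arrays of the same protein sequence at different concentrations or buffers and across linkers.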

[2] = target: Neu5Ac(a2-3)Gal(b1-4)GlcNAc(b1-3)Gal(b1-4)GlcNAc(b1-6)[Gal(b1-3)]GalNAc; conditions: glycan notation: IUPAC condensed, linker removed
Outline: as §1

[3] = target: Neu5Ac(a2-3)Gal(b1-4)GlcNAc(b1-6)[Gal(b1-3)]GalNAc; conditions: glycan notation: IUPAC condensed, linker removed
Outline: as §1

[4] = target: Neu5Ac(a2-3)Gal(b1-4)[Fuc(a1-3)]GlcNAc(b1-3)Gal; conditions: glycan notation: IUPAC condensed, linker removed
Outline: as §1

[5] = target: Neu5Ac(a2-3)[GalNAc(b1-4)]Gal(b1-4)GlcNAc(b1-3)GalNAc; conditions: glycan notation: IUPAC condensed, linker removed
Outline: as §1

[6] = target: Neu5Ac(a2-6)Gal(b1-4)GlcNAc; conditions: glycan notation: IUPAC condensed, linker removed
Outline: as §1

[7] = target: Neu5Ac(a2-6)Gal(b1-4)GlcNAc(b1-2)Man; conditions: glycan notation: IUPAC condensed, linker removed
Outline: as §1

[8] = target: Neu5Ac(a2-6)Gal(b1-4)GlcNAc(b1-2)Man(a1-3)[Man(a1-6)]Man(b1-4)GlcNAc(b1-4)GlcNAc; conditions: glycan notation: IUPAC condensed, linker removed
Outline: as §1

[9] = target: Neu5Ac(a2-6)Gal(b1-4)GlcNAc(b1-2)[Neu5Ac(a2-6)Gal(b1-4)GlcNAc(b1-6)]Man(a1-6)[Neu5Ac(a2-6)Gal(b1-4)GlcNAc(b1-2)Man(a1-3)][GlcNAc(b1-4)]Man(b1-4)GlcNAc(b1-4)GlcNAc; conditions: glycan notation: IUPAC condensed, linker removed
Outline: as §1

[10] = target: Neu5Ac(a2-6)Gal(b1-4)GlcNAc(b1-6)[Gal(b1-3)GlcNAc(b1-3)]Gal(b1-4)Glc; conditions: glycan notation: IUPAC condensed, linker removed
Outline: as §1

[11] = target: Neu5Ac(a2-6)Gal(b1-4)GlcNAc6S; conditions: glycan notation: IUPAC condensed, linker removed
Outline: as §1

Neu5Ac(a2-6)GalNAc = conditions: glycan notation: IUPAC condensed, linker removed
Outline: as §1

[12] = target: Neu5Ac(a2-8)Neu5Ac(a2-3)Gal(b1-4)Glc; conditions: glycan notation: IUPAC condensed, linker removed
Outline: as §1

[13] = target: Neu5Ac(a2-8)Neu5Ac(a2-8)Neu5Ac(a2-3)[Gal(b1-3)GalNAc(b1-4)]Gal(b1-4)Glc; conditions: glycan notation: IUPAC condensed, linker removed
Outline: as §1

[14] = target: Neu5Ac(a2-8)Neu5Gc(a2-3)Gal(b1-4)GlcNAc; conditions: glycan notation: IUPAC condensed, linker removed
Outline: as §1

[15] = target: Fuc(a1-2)Gal(b1-3)GalNAc(b1-4)[Neu5Ac(a2-3)]Gal(b1-4)Glc; conditions: glycan notation: IUPAC condensed, linker removed; mutation: D325A
Outline: as §1

Fuc(a1-2)Gal(b1-3)GlcNAc = conditions: glycan notation: IUPAC condensed, linker removed; mutation: D325A
Outline: as §1

[16] = target: Fuc(a1-2)Gal(b1-4)GlcNAc(b1-3)Gal(b1-4)GlcNAc; conditions: glycan notation: IUPAC condensed, linker removed; mutation: D325A
Outline: as §1

[17] = target: Fuc(a1-2)[Gal(a1-3)]Gal(b1-4)Glc; conditions: glycan notation: IUPAC condensed, linker removed; mutation: D325A
Outline: as §1

[18] = target: Fuc(a1-2)[GalNAc(b1-3)]Gal; conditions: glycan notation: IUPAC condensed, linker removed; mutation: D325A
Outline: as §1

[19] = target: Fuc(a1-3)[Gal3S(b1-4)]Glc6S; conditions: glycan notation: IUPAC condensed, linker removed; mutation: D325A
Outline: as §1

[20] = target: Fuc(a1-3)[Gal3S(b1-4)]GlcNAc; conditions: glycan notation: IUPAC condensed, linker removed; mutation: D325A
Outline: as §1

Gal(a1-3)GalNAc = conditions: glycan notation: IUPAC condensed, linker removed; mutation: D325A
Outline: as §1

[21] = target: Gal(b1-3)GlcNAc(b1-3)Gal(b1-4)GlcNAc; conditions: glycan notation: IUPAC condensed, linker removed; mutation: D325A
Outline: as §1

[22] = target: Gal(b1-4)GlcNAc(b1-2)Man(a1-3)[Gal(b1-4)GlcNAc(b1-2)Man(a1-6)]Man(b1-4)GlcNAc(b1-4)GlcNAc; conditions: glycan notation: IUPAC condensed, linker removed; mutation: D325A
Outline: as §1

[23] = target: Gal(b1-4)GlcNAc(b1-3)Gal(b1-3)GlcNAc; conditions: glycan notation: IUPAC condensed, linker removed; mutation: D325A
Outline: as §1

Gal3S(b1-3)GalNAc = conditions: glycan notation: IUPAC condensed, linker removed; mutation: D325A
Outline: as §1

Gal4S6S(b1-4)GlcNAc = conditions: glycan notation: IUPAC condensed, linker removed; mutation: D325A
Outline: as §1

GlcA(b1-6)Gal = conditions: glycan notation: IUPAC condensed, linker removed; mutation: D325A
Outline: as §1

[24] = target: GlcNAc(b1-4)Gal(b1-4)GlcNAc; conditions: glycan notation: IUPAC condensed, linker removed; mutation: D325A
Outline: as §1

[25] = target: Man(a1-2)Man(a1-2)Man(a1-3)Man; conditions: glycan notation: IUPAC condensed, linker removed; mutation: D325A
Outline: as §1

[26] = target: Man(a1-2)Man(a1-3)[Man(a1-2)Man(a1-6)]Man(a1-6)[Man(a1-2)Man(a1-2)Man(a1-3)]Man; conditions: glycan notation: IUPAC condensed, linker removed; mutation: D325A
Outline: as §1

[27] = target: Man(a1-2)Man(a1-6)[Man(a1-3)]Man(a1-6)[Man(a1-2)Man(a1-2)Man(a1-3)]Man; conditions: glycan notation: IUPAC condensed, linker removed; mutation: D325A
Outline: as §1

[28] = target: Man(a1-3)[Man(a1-6)]Man(a1-6)[Man(a1-2)Man(a1-3)]Man(b1-4)GlcNAc(b1-4)GlcNAc; conditions: glycan notation: IUPAC condensed, linker removed; mutation: D325A
Outline: as §1

[29] = target: Man(a1-3)[Man(a1-6)]Man(a1-6)[Man(a1-3)]Man; conditions: glycan notation: IUPAC condensed, linker removed; mutation: D325A
Outline: as §1

[30] = target: Neu5Gc(a2-3)Gal(b1-4)[Fuc(a1-3)]GlcNAc; conditions: glycan notation: IUPAC condensed, linker removed; mutation: D325A
Outline: as §1

| Binder | glycan array binding signal (z-score) [1] | glycan array binding signal (z-score) [2] | glycan array binding signal (z-score) [3] | glycan array binding signal (z-score) [4] | glycan array binding signal (z-score) [5] | glycan array binding signal (z-score) [6] | glycan array binding signal (z-score) [7] | glycan array binding signal (z-score) [8] | glycan array binding signal (z-score) [9] | glycan array binding signal (z-score) [10] | glycan array binding signal (z-score) [11] | glycan array binding signal (z-score) (Neu5Ac(a2-6)GalNAc) | glycan array binding signal (z-score) [12] | glycan array binding signal (z-score) [13] | glycan array binding signal (z-score) [14] | glycan array binding signal (z-score) [15] | glycan array binding signal (z-score) (Fuc(a1-2)Gal(b1-3)GlcNAc) | glycan array binding signal (z-score) [16] | glycan array binding signal (z-score) [17] | glycan array binding signal (z-score) [18] | glycan array binding signal (z-score) [19] | glycan array binding signal (z-score) [20] | glycan array binding signal (z-score) (Gal(a1-3)GalNAc) | glycan array binding signal (z-score) [21] | glycan array binding signal (z-score) [22] | glycan array binding signal (z-score) [23] | glycan array binding signal (z-score) (Gal3S(b1-3)GalNAc) | glycan array binding signal (z-score) (Gal4S6S(b1-4)GlcNAc) | glycan array binding signal (z-score) (GlcA(b1-6)Gal) | glycan array binding signal (z-score) [24] | glycan array binding signal (z-score) [25] | glycan array binding signal (z-score) [26] | glycan array binding signal (z-score) [27] | glycan array binding signal (z-score) [28] | glycan array binding signal (z-score) [29] | glycan array binding signal (z-score) [30] |
| --- | --- | --- | --- | --- | --- | --- | --- | --- | --- | --- | --- | --- | --- | --- | --- | --- | --- | --- | --- | --- | --- | --- | --- | --- | --- | --- | --- | --- | --- | --- | --- | --- | --- | --- | --- | --- |
| B1 | 3.11 | -1.25 | -0.406 | 0.036 | 0.919 | -0.125 | 2.54 | -0.907 | -0.924 | -1.25 | -1.69 | 0.447 | -0.496 | -0.622 | -1.52 | – | – | – | – | – | – | – | – | – | – | – | – | – | – | – | – | – | – | – | – | – |
| B2 | – | – | – | – | – | – | – | – | – | – | – | – | – | – | – | -0.163 | -0.276 | -0.226 | -0.272 | -0.268 | -0.246 | -0.269 | -0.164 | -0.267 | -0.273 | -0.269 | -0.274 | -0.275 | -0.26 | -0.128 | 5.67 | 5.16 | 4.8 | 4.71 | 4.73 | -0.27 |
